Assay results taken from the supplement of paper PMC10681739.
Whole data set: some 2,700 sequences, median “arbitrary fluorescence units” near 4,100, cut for the highest 2% near 54,000. Many of the other results were omitted from the sample, so the highest values are more common in it than they were.

These sequences were tested against T1, ETS1 (UniProt P14921) (assay: ETS1 binding intensity (PBM fluorescence) (arbitrary fluorescence units); higher = stronger binding). Conditions: ETS1 concentration 10 nM.
T1 sequence: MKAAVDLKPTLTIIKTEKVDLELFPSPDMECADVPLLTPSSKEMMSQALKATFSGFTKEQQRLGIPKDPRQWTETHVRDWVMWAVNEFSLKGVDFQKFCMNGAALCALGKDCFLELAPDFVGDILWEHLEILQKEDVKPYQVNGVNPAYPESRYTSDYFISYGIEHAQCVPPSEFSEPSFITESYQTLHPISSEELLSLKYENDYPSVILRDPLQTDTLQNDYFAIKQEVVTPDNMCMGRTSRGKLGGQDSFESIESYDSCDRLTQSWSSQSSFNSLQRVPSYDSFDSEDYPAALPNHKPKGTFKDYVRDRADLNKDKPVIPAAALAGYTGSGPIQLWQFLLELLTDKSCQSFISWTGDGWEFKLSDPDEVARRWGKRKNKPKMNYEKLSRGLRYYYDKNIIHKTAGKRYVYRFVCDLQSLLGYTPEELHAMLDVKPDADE
Procedure: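 gcPBM on wild-type 36-bp genomic probes with two neighbouring ETS1 sites (4-24 bp apart). Recombinant human ETS1 (10 nM) was detected with anti-ETS1 antibody fluorescence. Values are medians over 3 replicate spots. The probes sit in constant array flanks that are not printed.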

Row | Sequence | ETS1 binding intensity
1 | GGTCCGGAAACGGGACAGAAGGCCCACCTTCCTCCC | 8480
2 | GGGTGCGGAAACGCGGCAGCCGCGGCCGGATGCTGC | 2710
3 | AGCAGGAAGGACCTCAGTCCTCCAGTGCGGATGCTG | 207
4 | CGGGACCGGAAGTGACGCAGAGAAGTTTCCGGGACT | 56800
5 | ATCTCACCTTCCTGGTGTCTGGGCTTCCGCAGCTTC | 662
6 | CACCACTTCCTGTTTCTGAGTCATCAGGAAGGTAAT | 58900
7 | GGTCCGGAAGGGAGGAGAACACAAGCAGGATATAAC | 860
8 | GGTGCTCACGGATGCTACGCTTGTTCCTGTCTCCTC | 370
9 | CGGGCGGAAAGGGAGCTAGAGCATTCTGGGAAATGG | 178
10 | GAGAACTTCCGGCTGCAGTACAACCATTTCCGGGCT | 68300
11 | TTATTCTGTTTCCGGCAGTTTTACTTCCGTTTGTTT | 15900
12 | GAGGTGGGGAGGAAGAGCTGCCGGAAGTAGGCGGTG | 5440
13 | CATCCTTGGCATTTCCTCTGAGGAAGCTCGCACCCC | 3550
14 | CCAAGCTGGTTTCCTCTCCGGTTTCCTCCGGGGTGG | 3800
15 | AGCATCTGCTGGGGGAAACGGAAGCAGCCCAGATGG | 774
16 | CAGCTAGGCTTCCTTCTCCTCCCTTCCTGTGCCTCC | 1100
17 | AGGAGGAATGGCAGGAAGAGGAAGTGAAACCGACAA | 1690
18 | GCGGTTACTTCCGGTCACTTTCGCCGGAACCTGACT | 86200
19 | ATGTAAAGAGGAAGTGACTCATTCTTCCTGGTGGTG | 3720
20 | GCCACCGCCCCTTCCGGGTCCGGAACGGCTCCAGCT | 7050

Row | Sequence | ETS1 binding intensity
21 | GACACAACTTCCGGCTTCTGGCGGCGGAAGAGGACA | 90100
22 | GCACCAAGGGAAGTGGTTAAAACAGGAAGACCCGCT | 919
23 | TCTCGACTTCCGGTTCACCCAGCATTTCCTCTTCCC | 103000
24 | CGGCCTCTTCCGCGAGCCCGCGCGCCGGAAGTGGAA | 5440
25 | TTCTTCACAAGCGGATGTCACTTCCTGCCTGTGACA | 17200
26 | GGACAGGGACCGGATGGGAGGGGAAGTCGATGCTTG | 3430
27 | GTCACCACATCCTGAGGCTTCTCATTTCCTTTCTAC | 6290
28 | CGTCCCACATCCGCCGACACGCCCCTTCCGGCCTAA | 20000
29 | TATAAAACCATTTCCTTCTCTGGGAAATGAGATGTC | 3370
30 | ACAACCTTTAAACTTCCGGTTTCCTCTGTGCGAGGT | 56700
31 | GAGCACGACTTCCGGCCTGAAAAGGAAGTCTCCTCC | 89000
32 | ACCGCCCGGAAGTGACGCGCCCGCGCATCCGGCCAC | 19800
33 | GCGGCTTGGGCCTTCCGGCTTTCCGTCCGCCGCGGC | 7060
34 | GGACTTCCCAACTAGACAGACCAAATGAGGAAGTTG | 880
35 | GCCCTTCCGGTTATTTCCCTTCCTGTTTGTCTGCCT | 48700
36 | TGAAGACGGAAACCTGAGAACACCATTTCCTGTGCT | 4470
37 | TTTCTGTCCGTTTCCGACAAACTTCCCGCGCTCTTC | 2630
38 | CTCGCAGGCTTCCCGGCTGCAACTTCCGGCGCATGC | 14600
39 | GGTGTTCCGGACCCGCGCGGTGCGGGGAGGAAGGCC | 1700
40 | AGCCCCACCATTTCCTGTGACTTCCTGGAGCCTGGC | 25600

Row | Sequence | ETS1 binding intensity
41 | TGTGATTTTCCATCCTGCCATTTCCTGGCACCCAGA | 4620
42 | TGAATGCTGTCATTTCCGCTTCCGCCTCCTTCTTTC | 26500
43 | GCGCCGCCTCAGTTCCGCGGCTTCCGGCCACAGAGT | 8030
44 | GCCGAGGACACTTCCGCGGGCGGAACCTGCCGGCAC | 5200
45 | CGGGGCTCCCGGAAGCCGCCCCTTCCGCCAGCTTGC | 4520
46 | CAGACTTCCGGGGTCGAGAACTACAACTTCCGACTT | 61700
47 | TCATCTCTCCTGCAGGAAGGAAGTCCTGCCTCCCAC | 315
48 | TGCCCGGCTTCCGGGTGGCTGCGCGGAAGCGCGGTG | 20900
49 | CGGGCACTTCCGGCGCGAACCGCTACTTCCGGTGCG | 95900
50 | CGCCGCCGGAAGTGCCTGGCCTCACTTCCGGTCAGA | 37200
51 | GTAACAGGAAGAAAATAATTTACCACATCCTTTATT | 975
52 | AAGGGAATCTGGGAAATGTAGTTTCCTGCAATCCAG | 540
53 | ACAACTTCCTGTTACACAAGACAGGTATTTCCTCAT | 59800
54 | CTGACCTGCTTCCTCATGGTTGTTTCCTGCCTATTG | 3740
55 | GAGCGGAAGTGGAAAAGACTAACTTCCGGCCTCGGG | 30600
56 | TAGTTGTCCCTTCCTTAAGCACTTCCTGTTTGATCT | 11900
57 | TGTGATGTTTCCTCTTGCTGTGGTTTCCTGTCATGG | 4090
58 | CATTTACCACTTCCTGAGGTCATTTCCTGTTTTCTT | 25800
59 | GCGCTTCCGGGACGCAGGAGGCATCTGCATCCGGGG | 29000
60 | GGGGCCACTTCCCGGGGCCAGGCAGGAAGCCCGCCC | 3870
